MCF10A rereplic: inducers of DNA re-replication in MCF 10A breast cells; MCF 10A DNA re-replication, Hoechst nuclear intensity, 48 h; Potency, µM (doses to about 46.1 µM), without a hit: top-dose activity, positive = re-replication, hits mostly activators; 350,000 tested, 2.9% active; AID 624296; further: % of control where 0% means no effect; nearly all actives have a fitted effect of over 50% in size
HT1080 IDH1KD tx: kills HT-1080 cells with IDH1 knockdown | HT-1080 IDH1 knockdown viability, ATP luminescence, 48 h | Potency, µM (highest dose often 46.1 µM), for inactives: at the top dose activity, negative = toxicity, actives largely listed as cytotoxic | 360,000 tested, 2% active | AID 686971;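 further: 0% = DMSO wells and -100% = cell-free medium wells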
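Cytotoxicity counter-line: IDH1KD HT-1080, 48 h, CellTiter-Glo. Curves classed by r2, magnitude and activity.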
KB-3-1 cytotox: KB-3-1 parental cell cytotoxicity. KB-3-1 viability, CellTiter-Glo ATP luminescence, 72 h. Potency, µM (top dose mostly 46.1 µM), usual class: cytotoxic. 400,000 tested, 1.4% active. AID 1347075; further: on the % scale 0 is the no-effect control and ±100 the full control effect; nearly all actives have a fitted effect of over 60% in size
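Cells are dispensed, compounds pinned in, plates held at 37 °C for 72 h, then CellTiter-Glo is added and luminescence read after 10 minutes. Cell line: parental KB-3-1 in phenol-red-free DMEM, 10% FBS.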
SW480 rereplic: induces DNA re-replication in SW480 colon adenocarcinoma cells | SW480 DNA re-replication, Hoechst DNA content imaging, 48 h | 340,000 tested, 1.8% active | Potency, µM (series often up to 46.1 µM), for inactives: at the highest dose re-replication activation, hits mostly activators; further: % of control where 0% means no effect; nearly all actives have a fitted effect of over 55% in size
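SW480 cells exposed to compounds for 48 hr at 37 C, 5% CO2, then Hoechst-stained 40 min. Nuclear DNA content imaged by fluorescence scanning (405 nm excitation, 500-530 nm emission); re-replication scored as increased high-intensity nuclei.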
HT1080NT lethal: kills 2HG-producing HT-1080-NT fibrosarcoma cells; HT-1080-NT fibrosarcoma viability, CellTiter-Glo ATP luminescence, 48 h; Potency, µM (highest dose often 46.1 µM), inactives show at the highest dose activity, negative = less viability, usual class: cytotoxic; 360,000 tested, 1.6% active;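 further: NT is the 2HG producing partner of a matched IDH1 knockdown line; 0% = DMSO-treated cells and -100% = media-only wells without cells; nearly all actives have a fitted effect of over 55% in size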
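Viability by CellTiter-Glo luminescence after 48 h compound exposure at 37C of HT-1080-NT cells (750/well, RPMI, 5% FBS). % activity scaled between DMSO wells and medium-only wells, then curve-fitted and categorized by curve class.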
KB-V1 cytotox: KB-V1 MDR subline cytotoxicity. KB-V1 MDR cells viability, CellTiter-Glo, 72 h. Potency, µM (titrated, usually from 46.1 µM), usual class: cytotoxic. 400,000 tested, 3.4% active; further: on the % scale 0 is the no-effect control and ±100 the full control effect; nearly all actives have a fitted effect of over 60% in size
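In this primary screen, KB-V1 cells overexpressing P-gp are incubated with library compounds (lowest to highest concentration) for 72 h at 37 degrees C before a luminescent ATP viability read.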
The depositor's hits bear a star; i = inactive; u = inconclusive; x = no result shown; [ ] = another dose, or the depositor's remark. Compounds with a hit are over-represented: about 7.9% of the library has one in this group of screens. The call rests on the fitted dose curve; in most records, active means well fitted curve in the direction sought with a large enough effect; inconclusive means small, poorly fitted or top-dose-only effect, or another doubt; inactive means no such curve, though single readings can be large; an effect the other way counts as inactive or inconclusive. Potency means the concentration at half of the fitted maximal effect.

SMILES | MCF10A rereplic | HT1080 IDH1KD tx | KB-3-1 cytotox | SW480 rereplic | HT1080NT lethal | KB-V1 cytotox
O=C(N/N=C/c1cc(Cl)cc([N+](=O)[O-])c1O)c1ccc2c(c1)OCO2 | u | -4% | u | 18µM* | -1% | i
CCCCc1ccc(NC(=O)Cn2c(=O)c(N3CCCCC3)c(N)n(C)c2=O)cc1 | 0% | -2% | i | -11% | 0% | i
COc1cc(/C=C/C(=O)OCC(=O)N(C)C2CCS(=O)(=O)C2)ccc1OC(F)F (stereo not given) | 1% | 2% | x | -4% | 0% | x
O=[N+]([O-])c1ccc(N/N=C/c2cccc(O)c2)cc1 | 18µM* | u | i | u | u | i
Cc1c(C(=O)Nc2cccnc2)oc2ccc(Br)cc12 | u | u | 8.2µM* | u | u | 3.3µM*
CN1CCN(S(=O)(=O)c2ccc(Cc3ccc(S(=O)(=O)N4CCN(C)CC4)cc3)cc2)CC1 | 21µM* | -23% | i | 9% | -19% | i
CC(NC(=O)Nc1cccc([N+](=O)[O-])c1)(C(F)(F)F)C(F)(F)F | 12% | 16µM* | 18µM* | 3% | u | u
Cc1ccc2[nH]c3c(NCc4ccccc4)ncnc3c2c1 | u | -23% | i | -7% | -16% | i
CN(C)[C@H]1N(C(=O)c2ccc(Br)cc2)N=C2c3ccccc3S(=O)(=O)N21 | 3% | 4% | i | -3% | -1% | 8.2µM*
CCOc1ccccc1CNC(=O)CN1C(=O)CCn2nc(-c3cn(C)c4ccccc34)cc21 | x | x | i | x | x | i
CCC(=O)N1CCc2cc(S(=O)(=O)CCC(=O)NCCc3ccccc3)ccc21 | 24% | 1% | i | -1% | -12% | i
Cc1ccc2sc(N(CCN(C)C)C(=O)c3ccc4ccccc4c3)nc2c1C | 17% | 0% | u | u | -1% | i
COc1cc(CSc2nnnn2-c2ccc(C)cc2)cc(OC)c1OC | -10% | 0% | 10µM* | 6% | u | 2.1µM*
Cc1ccc(/C=C/C(=O)c2c(C)nc3ccccn23)cc1 | u | -21% | 18µM* | u | u | i
Cn1cc(C(C[N+](=O)[O-])c2ccccc2)c2ccccc21 (stereo not given) | 13µM* | u | u | 10µM* | u | u
Cn1c(=NC(=O)CS(=O)(=O)c2ccccc2)sc2cc([N+](=O)[O-])ccc21 | -9% | 0% | i | -77% | 18% | i
O=C(Cc1cccs1)NCCSc1c(-c2ccc(Cl)cc2)[nH]c2ccccc12 | 21µM* | u | u | u | u | i
COc1cc(/C=N/n2cnc3c(sc4nc(C)cc(C)c43)c2=O)ccc1O | 0% | 3% | i | u | 13% | i
CC(Sc1nnc(NC2CC2)s1)C(=O)Nc1ccc(N2CCOCC2)cc1 (stereo not given) | 4% | 13% | i | -7% | 0% | i
CC(=O)C1CCN(c2ncc(-c3ccc4c(c3)OCCCO4)s2)CC1 | x | x | i | x | x | i
Cc1cc(N2CCN(C(=O)Nc3ccc(F)cc3F)CC2)c2ccccc2n1 | 9% | -3% | i | -5% | -1% | i
CCOC(=O)Nc1cccc(OCC(=O)Nc2ccccc2OCC)c1 | 10% | 3% | i | -15% | 6% | 6.5µM*
O=C(CN1C(=O)c2cccc3cccc(c23)C1=O)NCCN1CCOCC1 | 1.8µM* | 9% | i | -9% | 6% | i
CCCNC(=O)C(Cc1ccc(I)cc1)NC(=O)C1CC1 (stereo not given) | 8% | 1% | i | 6% | 11% | i
C=CCN=C1CCCc2c1[nH]c1ccc(C)cc21 | -10% | 5% | 6.5µM* | 0% | 14% | 3.3µM*
SMILES | MCF10A rereplic | HT1080 IDH1KD tx | KB-3-1 cytotox | SW480 rereplic | HT1080NT lethal | KB-V1 cytotox
Cc1ccc2c(=O)cc(CSCC(=O)Nc3nnc(C)s3)[nH]c2c1 | x | x | u | x | x | i
Cc1ccc(S(=O)(=O)C(C#N)c2nc3ccccc3nc2N2CCCC2)cc1 (stereo not given) | u | 0% | i | 7% | -3% | 18µM*
COc1ccc([C@H]2CN(c3ccccc3)C(=O)[C@@H]2CC(=O)Nc2ccccc2)cc1 | x | -1% | i | x | 0% | u
Oc1ccc(Nc2nc3ccccc3nc2Nc2ccc(O)cc2)cc1 | 1.5µM* | 12µM* | i | 4.6µM* | 23µM* | u
Nc1ccc2nc(CCCCCCCCc3nc4ccc(N)cc4[nH]3)[nH]c2c1 | 2.3µM* | 0% | i | 0% | -4% | i
COc1ccc(-c2nc3ccc(NC(=O)COC(C)=O)cc3c(=O)n2Cc2ccccc2)cc1COc1ccc(NC(C)=O)cc1 | x | -7% | x | x | -13% | x
COc1ccc(-n2nc3ccc(N)cc3n2)cc1 | x | -4% | i | x | -2% | i
Cc1ccc(-n2c(Cc3cccn3C)nnc2SCC(=O)N2CCc3ccccc32)cc1 | 6% | 5% | i | 8% | 5% | 6.5µM*
CC1=C(C(=O)Nc2ccc(Cl)cc2)C(c2ccncc2)C(C#N)=C(SCC(N)=O)N1 (stereo not given) | -7% | -1% | i | -10% | -8% | i
CN(CCC#N)C(=O)COC(=O)c1c2c(nc3ccccc13)/C(=C\c1ccco1)CC2 | u | -24% | i | 4.1µM* | -21% | i
CN(C)c1ccc(S(=O)(=O)N2CCCCC2)cc1NC(=O)C1=NN(c2ccccc2)C(=O)CC1 | -2% | 6% | i | -4% | 4% | i
Cc1ccnc2ccc([N+](=O)[O-])cc12 | x | x | i | x | x | u
COC(=O)c1ccc(/C=C(\C#N)c2ccccn2)cc1 | u | -12% | u | -9% | -1% | i
COCCn1c(C)cc(C(=O)COC(=O)c2ccccc2Br)c1C | 2% | -6% | i | 6% | -3% | i
Cc1cccc(NS(=O)(=O)c2ccc(NC(=O)CN(c3cc([N+](=O)[O-])ccc3C)S(C)(=O)=O)cc2)c1 | u | u | i | 18µM* | u | i
Cn1c(Cc2ccccc2)nnc1SCc1cc(=O)n2ccsc2n1 | -5% | 14% | i | -14% | 17% | i
CCOc1ccc(-n2cnc3sc(C)c(C)c3c2=O)cc1 | 3% | 14% | i | 2% | 21% | i
Cc1ccc(N2CCN(C(=O)C3CCC(CNS(=O)(=O)c4ccc(Br)s4)CC3)CC2C)cc1 (stereo not given) | x | x | i | x | x | i
CC(=O)OC[C@H]1O[C@@H](n2ncc(=O)[nH]c2=O)[C@H](OC(C)=O)[C@@H]1OC(C)=O | -12% | u | 3.3µM* | u | -8% | 8.2µM*

Bioassay records (PubChem BioAssay)
